We go through 36 molecules from the supplement of paper PMC9254222.

Whole data set: some 1,100 compounds, median “Renilla luciferase signal (cell health) relative to plate median” near 0.97, cut for the highest 2% near 1.6. Only a selection was taken, and the highest values are over-represented in it overall.

The test relates to HEK293T (UBE3A T485A transfected, BAR Wnt reporter). Description: Renilla luciferase signal (cell health) relative to plate median (fold (linear ratio)); higher = higher Renilla signal. As to conditions: 24 h. The method in brief: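 Chemicals were robotically dosed at 0.01–100 uM for 24 h onto HEK293T cells, starting four hours after transfection with a BAR firefly luciferase Wnt reporter, TK-Renilla and an expression plasmid. The cells had been plated at 4500 cells/well in DMEM with 10% FBS at 37°C and 5% CO2. Following a Dual-Glo luciferase readout, the firefly/Renilla ratio served as the Wnt activity measure and raw Renilla as the cell health measure, both median-centred on each plate. Each value is the mean of four biological replicates.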

For the molecule `CN(C)CCCN1c2ccccc2Sc2ccc(Cl)cc21.Cl` [Chlorpromazine hydrochloride], the Renilla luciferase signal is, setting by setting: (concentration: 0.1 uM) 1.17; (concentration: 1 uM) 1.23; (concentration: 10 uM) 1.24; (concentration: 100 uM) 0.575.

With `NC(CCCP(=O)(O)O)C(=O)O` (racemic), the Renilla luciferase signal by setting is: (concentration: 0.01 uM) 0.767; (concentration: 0.1 uM) 0.901; (concentration: 1 uM) 1.22; (concentration: 10 uM) 1.06; (concentration: 100 uM) 2.45.

On to `Cc1cc(SC2=C(O)C[C@@](CCc3ccc(N)cc3)(C(C)C)OC2=O)c(C(C)(C)C)cc1CO`, for which the Renilla luciferase signal worked out at 0.926 (concentration: 0.1 uM), 1.01 (concentration: 1 uM), 0.952 (concentration: 10 uM) and 0.324 (concentration: 100 uM).

Consider `CC[C@H](C)C(=O)O[C@H]1C[C@H](O)C=C2C=C[C@H](C)[C@H](CC[C@@H](O)C[C@@H](O)CC(=O)[O-])[C@H]21.[Na+]` [Pravastatin sodium], for which the Renilla luciferase signal was 1.01 (concentration: 0.1 uM), 0.866 (concentration: 1 uM), 1.1 (concentration: 10 uM) and 1.15 (concentration: 100 uM).

With `O=C(O)CCCCC(=O)O` [Hexanedioic acid], the Renilla luciferase signal by setting is: (concentration: 0.1 uM) 0.851; (concentration: 1 uM) 0.762; (concentration: 10 uM) 0.865; (concentration: 100 uM) 1.08.

Turning to `C=CCc1cc(S(=O)(=O)c2ccc(O)c(CC=C)c2)ccc1O` [4,4'-Sulfonylbis[2-(prop-2-en-1-yl)phenol]], the Renilla luciferase signal is, setting by setting: (concentration: 0.1 uM) 1; (concentration: 1 uM) 1.11; (concentration: 10 uM) 1.34; (concentration: 100 uM) 0.0284.

As for `C[C@]12C[C@H](O)[C@H]3[C@@H](CCC4=CC(=O)CC[C@@]43C)[C@@H]1CC[C@@H]2C(=O)CO` [Corticosterone], the Renilla luciferase signal is 0.641 (concentration: 0.1 uM), 0.712 (concentration: 1 uM), 0.847 (concentration: 10 uM) and 0.636 (concentration: 100 uM).

With `Cn1cnc([N+](=O)[O-])c1Sc1ncnc2nc[nH]c12` [Azathioprine], the Renilla luciferase signal came out at 0.939 (concentration: 0.1 uM), 0.983 (concentration: 1 uM), 0.605 (concentration: 10 uM) and 0.0481 (concentration: 100 uM).

Take `CCNc1nc(N)nc(Cl)n1` [Deisopropylatrazine]: the Renilla luciferase signal (concentration: 0.01 uM) amounted to 0.898; the Renilla luciferase signal (concentration: 0.1 uM) was 0.991; the Renilla luciferase signal (concentration: 1 uM) was 0.951; the Renilla luciferase signal (concentration: 10 uM) turned out to be 0.879; the Renilla luciferase signal (concentration: 100 uM) worked out at 0.243.

As for `Oc1cc2ccccc2c2ccccc12` [9-Phenanthrol], the Renilla luciferase signal (concentration: 0.1 uM) was 1.08, the Renilla luciferase signal (concentration: 1 uM) turned out to be 1.05, the Renilla luciferase signal (concentration: 10 uM) was determined as 1.01 and the Renilla luciferase signal (concentration: 100 uM) is 0.0207.

`Cc1ccc(C)c(O)c1C` [2,3,6-Trimethylphenol]: the Renilla luciferase signal (concentration: 0.1 uM) worked out at 0.934, the Renilla luciferase signal (concentration: 1 uM) was 0.808, the Renilla luciferase signal (concentration: 10 uM) is 0.965 and the Renilla luciferase signal (concentration: 100 uM) worked out at 1.14.

With `OCC(CO)(CO)CO` [Pentaerythritol], the Renilla luciferase signal came out at 0.898 (concentration: 0.1 uM), 1.02 (concentration: 1 uM), 1.08 (concentration: 10 uM) and 2.01 (concentration: 100 uM).

With `Nc1ccc(S(=O)(=O)c2ccc(N)cc2)cc1` [Dapsone], the Renilla luciferase signal was determined as 1.03 (concentration: 0.1 uM), 1.07 (concentration: 1 uM), 1.2 (concentration: 10 uM) and 1.03 (concentration: 100 uM).

For the molecule `C=CCCCCCCCCC(=O)O` [10-Undecenoic acid], the Renilla luciferase signal was 0.947 (concentration: 0.1 uM), 0.883 (concentration: 1 uM), 0.917 (concentration: 10 uM) and 1.16 (concentration: 100 uM).

On to `CCCCN1C(=O)[C@@H]([C@H](O)C2CCCCC2)NC(=O)C12CCN(Cc1ccc(Oc3ccc(C(=O)O)cc3)cc1)CC2.Cl` [Aplaviroc hydrochloride], for which the Renilla luciferase signal was 0.995 (concentration: 0.1 uM), 1.01 (concentration: 1 uM), 1.04 (concentration: 10 uM) and 2.23 (concentration: 100 uM).

As to `O=C(O)CC(O)(CC(=O)O)C(=O)O` [Citric acid], the Renilla luciferase signal amounted to 0.965 (concentration: 0.1 uM), 0.981 (concentration: 1 uM), 1.13 (concentration: 10 uM) and 1.46 (concentration: 100 uM).

Take `C[C@]12CC[C@@H]3c4ccc(O)cc4C[C@@H](CCCCCCCCCS(=O)CCCC(F)(F)C(F)(F)F)[C@H]3[C@@H]1CC[C@@H]2O` (stereo not given in full) [Fulvestrant]: the Renilla luciferase signal reads like this: (concentration: 0.1 uM) 1.07; (concentration: 1 uM) 1.04; (concentration: 10 uM) 1.09; (concentration: 100 uM) 0.48.

As for `Cc1cccc(Nc2cc(Cl)nc(SCC(=O)O)n2)c1C` [Pirinixic acid], the Renilla luciferase signal (concentration: 0.1 uM) turned out to be 0.799, the Renilla luciferase signal (concentration: 1 uM) was found to be 0.871, the Renilla luciferase signal (concentration: 10 uM) was determined as 0.861 and the Renilla luciferase signal (concentration: 100 uM) amounted to 1.71.

As for `CN(C)[C@@H]1C(O)=C(C(N)=O)C(=O)[C@@]2(O)C(O)=C3C(=O)c4c(O)cccc4[C@@](C)(O)[C@H]3[C@H](O)[C@@H]12.Cl` [Oxytetracycline hydrochloride], the Renilla luciferase signal (concentration: 0.1 uM) turned out to be 0.959, the Renilla luciferase signal (concentration: 1 uM) was 1.35, the Renilla luciferase signal (concentration: 10 uM) amounted to 2.28 and the Renilla luciferase signal (concentration: 100 uM) was found to be 0.903.

Turning to `COc1cc(C(C)C)c2c(c1)S(=O)(=O)N(COc1cc(=O)n3cccc(OCCN4CCCCC4)c3n1)C2=O`, the Renilla luciferase signal was determined as 1.26 (concentration: 0.1 uM), 1.3 (concentration: 1 uM), 1.21 (concentration: 10 uM) and 0.497 (concentration: 100 uM).

As to `OCCC(F)(F)C(F)(F)C(F)(F)C(F)(F)C(F)(F)C(F)(F)C(F)(F)C(F)(F)F` [1,1,2,2-Tetrahydroperfluoro-1-decanol], the Renilla luciferase signal is 0.4 (concentration: 0.1 uM), 0.824 (concentration: 1 uM), 0.813 (concentration: 10 uM) and 1.27 (concentration: 100 uM).

On to `COC(=O)CSc1cc(/N=c2\sc(=O)n3n2CCCC3)c(F)cc1Cl` [Fluthiacet-methyl], for which the Renilla luciferase signal was 1.03 (concentration: 0.01 uM); 0.995 (concentration: 0.1 uM); 1.1 (concentration: 1 uM); 1 (concentration: 10 uM); 1.21 (concentration: 100 uM).

Consider `CCN(CC)CCOc1ccc(C(=C(Cl)c2ccccc2)c2ccccc2)cc1.O=C(O)CC(O)(CC(=O)O)C(=O)O` [Clomiphene citrate (1:1)], for which the Renilla luciferase signal reads like this: (concentration: 0.1 uM) 0.837; (concentration: 1 uM) 0.85; (concentration: 10 uM) 0.818; (concentration: 100 uM) 1.02.

As for `Cc1nc(-c2ccccn2)ncc1C(=O)Nn1cc(C)c2cc(F)ccc21`, the Renilla luciferase signal runs as follows: (concentration: 0.1 uM) 0.941; (concentration: 1 uM) 0.877; (concentration: 10 uM) 1.05; (concentration: 100 uM) 1.02.

For the molecule `CC(C)CC(C=O)NC(=O)C(CC(C)C)NC(=O)C(CC(C)C)NC(=O)OCc1ccccc1` (stereo not given), the Renilla luciferase signal runs as follows: (concentration: 0.01 uM) 0.694; (concentration: 0.1 uM) 0.675; (concentration: 1 uM) 0.0628; (concentration: 10 uM) 0.00775; (concentration: 100 uM) 0.00453.

`CCNc1ccccc1` [N-Ethylaniline]: the Renilla luciferase signal came to 1.01 (concentration: 0.1 uM), 0.97 (concentration: 1 uM), 1.08 (concentration: 10 uM) and 1.17 (concentration: 100 uM).

Turning to `CCOc1ccc2[nH]cc(C(=O)NCc3ccccc3)c(=O)c2n1`, the Renilla luciferase signal was found to be 1.05 (concentration: 0.1 uM), 1.12 (concentration: 1 uM), 1.22 (concentration: 10 uM) and 0.85 (concentration: 100 uM).

Regarding `COC(=O)CCCCC(=O)OC` [Dimethyl adipate], the Renilla luciferase signal runs as follows: (concentration: 0.1 uM) 0.854; (concentration: 1 uM) 0.917; (concentration: 10 uM) 0.874; (concentration: 100 uM) 1.11.

As to `N[C@@H](Cc1cc(I)c(Oc2ccc(O)c(I)c2)c(I)c1)C(=O)O` [3,5,3'-Triiodothyronine], the Renilla luciferase signal (concentration: 0.1 uM) is 0.904, the Renilla luciferase signal (concentration: 1 uM) amounted to 1.24, the Renilla luciferase signal (concentration: 10 uM) came to 2.47 and the Renilla luciferase signal (concentration: 100 uM) came out at 2.22.

Regarding `S=C([S-])NCCNC(=S)[S-].[Mn+2]` [Maneb], the Renilla luciferase signal (concentration: 0.01 uM) was found to be 0.874; the Renilla luciferase signal (concentration: 0.1 uM) was found to be 1.01; the Renilla luciferase signal (concentration: 1 uM) is 0.995; the Renilla luciferase signal (concentration: 10 uM) was 0.968; the Renilla luciferase signal (concentration: 100 uM) was found to be 0.105.

Turning to `CC[C@H]1CC[C@H](NCc2cc3c(cc2OC)[C@H]2C[C@H]2C(=O)N3C)[C@H](c2ccccc2)N1`, the Renilla luciferase signal was 0.925 (concentration: 0.1 uM), 0.69 (concentration: 1 uM), 0.042 (concentration: 10 uM) and 0.0275 (concentration: 100 uM).

For `CC(=O)CC(c1ccccc1)c1c(O)c2ccccc2oc1=O` (stereo not drawn) [Warfarin], the Renilla luciferase signal runs as follows: (concentration: 0.1 uM) 1.16; (concentration: 1 uM) 0.923; (concentration: 10 uM) 0.762; (concentration: 100 uM) 1.24.

For `CC1(C)NC(=O)N(c2ccc([N+](=O)[O-])c(C(F)(F)F)c2)C1=O` [Nilutamide], the Renilla luciferase signal by setting is: (concentration: 0.1 uM) 1.05; (concentration: 1 uM) 1.09; (concentration: 10 uM) 0.995; (concentration: 100 uM) 0.268.

As for `CCc1cc(C2=C(C(=O)[O-])N(c3ccccc3C(F)(F)F)S(=O)(=O)c3ccccc32)cc2c1OCO2.[K+]` [Fandosentan potassium salt], the Renilla luciferase signal (concentration: 0.1 uM) stood at 1.01, the Renilla luciferase signal (concentration: 1 uM) was found to be 1.1, the Renilla luciferase signal (concentration: 10 uM) turned out to be 0.887 and the Renilla luciferase signal (concentration: 100 uM) came to 0.331.

With `CCCCCCCC(=O)O` [Octanoic acid], the Renilla luciferase signal turned out to be 0.834 (concentration: 0.1 uM), 0.792 (concentration: 1 uM), 0.83 (concentration: 10 uM) and 1.09 (concentration: 100 uM).

On to `CCOC(=O)C(C)Oc1ccc(Oc2nc3ccc(Cl)cc3o2)cc1` (stereo not given) [Fenoxaprop-ethyl], for which the Renilla luciferase signal was 0.9 (concentration: 0.01 uM); 0.851 (concentration: 0.1 uM); 1.02 (concentration: 1 uM); 1.13 (concentration: 10 uM); 1.78 (concentration: 100 uM).
